In all, about 2,100 compounds went through this assay and about 670 (32%) were called active. Roughly 50% stayed inconclusive and do not appear here. Calls come from the whole dose curve; as a rule, active = well fitted inhibition curve with a large enough effect; inconclusive = small, poorly fitted or top-dose-only effect; inactive = no such curve, though single readings can be large or run the other way. The list shows a part of the results.
test: CMV-Luciferase Counterscreen for Inhibitors of ATXN expression; settings: HEK-293 CMV-luciferase reporter, luminescence, 24 h; series mostly up to 57.5 µM; note: nearly all actives have a fitted effect of over 55% in size
% is set by controls: 0 for no effect and ±100 for the full control effect; potency is the fitted concentration of half-maximal effect.

| Structure (SMILES) | Potency | activity change, negative = inhibition |
| --- | --- | --- |
| CCc1c(C)nc2ncnn2c1N1CCC(C(=O)Nc2ccc(C)cc2)CC1 | 12.6 µM (active) |  |
| CN(C)S(=O)(=O)c1cccc(N2C(=O)CC3(CCCCC3)CC2=O)c1 |  | -19.6% [at 11.4 µM] (inactive) |
| CCCCC(=O)NC(c1ccc(N(CC)CC)cc1)c1ccc2cccnc2c1O (stereo not given) | 0.282 µM (active) |  |
| Cc1cc(/C=N/n2cnnc2)c(C)n1-c1ccc(OCc2ccc(Cl)cc2Cl)cc1 | 12.6 µM (active) |  |
| O=[N+]([O-])c1cc(O)c2ncccc2c1 | 3.16 µM (active) |  |
| Cc1ccc(Sc2nnc(Cc3ccccc3)c3ccccc23)cc1 | inactive |  |
| O=C(CCN1C(=O)C2CC=CCC2C1=O)Nc1nc(-c2ccc(F)c(F)c2)cs1 (stereo not given) | inactive |  |
| COc1ccc(/C=C/C(=O)c2cc3cccc(OC)c3oc2=O)cc1 | inactive |  |
| CCCC(=O)NC(c1ccc(OC)cc1)c1ccc2cccnc2c1O (stereo not given) | 3.16 µM (active) |  |
| CC(=NNC(=O)c1ccncc1)c1ccc2ccccc2c1O | 0.794 µM (active) |  |
| Cn1c(CO)cnc1S(=O)(=O)Cc1ccc([N+](=O)[O-])cc1 | inactive |  |
| CC(C)[C@@H]1CC[C@@H](C)C[C@H]1OC(=O)C[n+]1cc(-c2ccc(Cl)cc2)n2c1CCCCC2 | 14.1 µM (active) |  |
| Cc1cc(NCc2ccccn2)n2nc(C)c(-c3ccc(Cl)cc3)c2n1 | 20 µM (active) |  |
| C=CCn1c(COc2ccccc2)nnc1SCC(=O)N/N=C/c1cc(Cl)ccc1O | inactive |  |
| CN1CCN(CCNC(=O)c2ccc3nc(-c4ccc(F)cc4)c(-c4ccc(F)cc4)nc3c2)CC1 | inactive |  |
| COc1ccc(Nc2c3ccccc3nc3ccccc23)cc1 | 10 µM (active) |  |
| O=C(/C=C/c1ccccc1)c1cc(Br)ccc(=O)c1O | inactive |  |
| CC1CC(C)CN(CCCNC(=O)c2cc3c(s2)-c2ccccc2OC3)C1 (stereo not given) |  | -23% [at 11.4 µM] (inactive) |
| Cc1ccc(S(=O)(=O)N(Cc2ccccc2)c2ccccc2C(=O)NCc2ccco2)cc1 | 22.4 µM (active) |  |
| COc1cc(CNCc2ccncc2)cc(Br)c1OCc1ccccc1F | 2 µM (active) |  |
| NC(=O)c1cc([N+](=O)[O-])ccc1NCc1ccc(N)cc1 | 6.31 µM (active) |  |
| CCCC(=O)Nc1c(C(=O)OCC)[nH]c2ccccc12 |  | -4.94% [at 11.4 µM] (inactive) |
| O=C1Nc2c(Br)cc(Br)c3cccc1c23 | inactive |  |
| CCCCN(C=O)c1c(CC)nc2ccc(C(=O)Nc3cc(-c4ccccc4)ccc3OC)cn12 | 22.4 µM (active) |  |
| O=C(/C=C\c1ccco1)Nc1nc(-c2ccc3ccccc3c2)cs1 | 3.16 µM (active) |  |
| COc1ccc(C(=O)N2CCN(c3nc(C4CC4)nc4sc(C)c(C)c34)CC2)cc1 | 17.8 µM (active) |  |
| CC1CCN(Cc2c(C(=O)N/N=C/c3cc(Cl)ccc3O)nnn2-c2nonc2N)CC1 | 0.562 µM (active) |  |
| CCc1cc(-c2nnn(CCC3COCCO3)c2CC)ccc1-c1cn(CCc2c[nH]c3ccccc23)nn1 (stereo not given) | 4.47 µM (active) |  |

| Structure (SMILES) | Potency | activity change, negative = inhibition |
| --- | --- | --- |
| Oc1ccc(CN2CCC(Cc3ccccc3)CC2)c2cccnc12 |  | -19.8% [at 11.4 µM] (inactive) |
| O=C1CCCC(O)=C1C=NCc1ccccc1 |  | 6.36% [at 11.4 µM] (inactive) |
| Cc1cccc(NC(=O)c2ccc(S(=O)(=O)N(C)c3ccccc3)cc2)n1 | 14.1 µM (active) |  |
| CN(CC(=O)Nc1ccc(Cl)c(C(F)(F)F)c1)C(=O)c1cccnc1Sc1ccccc1 | inactive |  |
| C(=NN1CCCCCC1)c1ccc2ccccc2n1 | 15.8 µM (active) |  |
| CCCCOc1ccc(C(=O)NNC(=S)NC(=O)CC)cc1 | 2.51 µM (active) |  |
| C/C(=N\Nc1cc(N2CCOCC2)nc(C)n1)c1cccc([N+](=O)[O-])c1 |  | -9.23% [at 11.4 µM] (inactive) |
| O=c1c2ccc(Cl)cc2nc(-c2ccc([N+](=O)[O-])cc2)n1O | 7.94 µM (active) |  |
| CC1Cc2cc(-c3csc(NC(=O)Cc4cccs4)n3)ccc2N1S(C)(=O)=O (stereo not given) | 1.41 µM (active) |  |
| O=[N+]([O-])c1c(Nc2ccccn2)cc(Cl)c2nonc12 | 11.2 µM (active) |  |
| NCCCCCc1nnc(SCc2ccccc2Cl)o1 |  | -36.5% [at 11.4 µM] (inactive) |
| CCCCCCn1c2c(c(=N)c3c1CCC3)CCC2 | 2.51 µM (active) |  |
| O=C(N/N=C/c1ccc([N+](=O)[O-])o1)c1ccc2c(c1)OCO2 | 12.6 µM (active) |  |
| O=C(Nc1cccc(S(=O)(=O)C(F)F)c1)c1ccc(Cl)c(S(=O)(=O)N2CCOCC2)c1 | 15.8 µM (active) |  |
| CCCOCc1ccc(O)c2ncccc12 | 20 µM (active) |  |
| O=c1[nH]c(=O)n(C2C[C@H](O)[C@@H](CO)O2)cc1C(F)(F)F (stereo not given in full) | 2.82 µM (active) |  |
| CCCC[C@@H](CNC)NC[C@H](NCCCCC1CCCCC1)C(C)C | 35.5 µM (active) |  |
| Cc1cccc2sc(N(CCCN(C)C)C(=O)c3ccco3)nc12 | inactive |  |
| CC1(C(=O)Nc2cnc3ccccc3c2)CCN1C(=O)c1ccccc1CCc1ccccc1 (stereo not given) | 28.2 µM (active) |  |
| COc1cc(/C=N/Nc2snc(SC)c2C#N)cc(OC)c1OC | inactive |  |
| O=C(c1ccoc1)N1CCN(c2cc(-c3ccccc3)nc3cc(-c4ccccc4)nn23)CC1 | 10 µM (active) |  |
| Cc1ccc(-c2c(C#N)c(N)n3c(nc4ccccc43)c2C#N)cc1 | 7.08 µM (active) |  |
| COc1cccc(C(=O)c2sc(NC(C)C)nc2N)c1 |  | 267% [at 11.4 µM] (inactive) |
| O=C(NN=Cc1c(O)ccc2ccccc12)c1ccc2c(c1)OCO2 | 2.24 µM (active) |  |
| CCCc1cc(=O)[nH]c(-n2[nH]c3c(c2=O)CCCC3)n1 | 12.6 µM (active) |  |
| Cn1cc(/C=C/c2cc[n+](C)cc2)c2cc(F)ccc21 | 11.2 µM (active) |  |
| CCc1nc2ccccc2c(C(=O)OCC(=O)Nc2cccc(S(=O)(=O)NC3=NCCCCC3)c2)c1C | 14.1 µM (active) |  |
